Compound activity as filed in PubChem BioAssay.
PfHsp90 yeast 2 – growth inhibition of PfHsp90-expressing yeast, primary screen, antimalarial PfHsp90 inhibitor project, S. cerevisiae, BacTiter-Glo luminescence, single point, set 2; BacTiter-Glo ATP, 48 h; yeast lacking PDR1 and PDR3 efflux regulators; inhibition, % at 9.4 µM; hit rate 0.32% among 310,000; AID 504621, 2011;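 active = every replicate shows inhibition above about 80%, whatever the replicate mean, limit read from the data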;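 note: 0% = DMSO neutral controls and 100% = 20 µM radicicol positive controls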
ATG4B inhibitor – ATG4B protease inhibitors, primary screen, biochemical, fluorescence, uHTS; ATG4B cleavage of LC3-PLA2, NBD-HPC fluorescence, 1 h; Cysteine protease ATG4B (Homo sapiens), Q9Y4P1; AID 504462, 2011; hit rate 0.51% among 340,000; inhibition, % at 8.33 µM; in the data active = inhibition above about 40%
tim10-1 inh – growth inhibitors of tim10-1 mutant yeast, primary screen, luminescence, uHTS; inhibition, % at 20 µM; hit rate 2.2% among 330,000; S. cerevisiae tim10-1 ts strain growth, BacTiter-Glo, 24 h; AID 463190, 2010;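 active = inhibition of at least 40%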;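 note: mutant grown at 25 °C; 0% = DMSO wells with yeast and 100% = wells holding no yeast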
SKKanGAS inh – S. pyogenes SKKanGAS growth inhibitors in kanamycin, primary screen, streptokinase expression inhibitor project, SKKanGAS strain, BacTiter-Glo luminescence | hit rate 1.3% among 300,000 | AID 1662, 2009 | inhibition, % at 7.5 µM | 6 h;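 active = mean replicate score, as percent of positive control median, at least 50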;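 note: strain carries kanamycin resistance gene driven by streptokinase promoter and grows in 40 µg/ml kanamycin; loss of luminescence reflects streptokinase promoter inhibition or plain growth inhibition; 0% = median of DMSO wells and 100% = positive control at its reference dose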
tim23-1 inh – growth inhibitors of tim23-1 mutant yeast, primary screen, luminescence, uHTS. inhibition, % at 20 µM. S. cerevisiae tim23-1 growth, BacTiter-Glo luminescence, 24 h. hit rate 1.3% among 330,000;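 active = growth inhibition of the mutant yeast at or above 50%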;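 note: temperature-sensitive mutant grown at 25 °C; plate controls were DMSO-treated mutant yeast for no effect and medium wells lacking yeast for full effect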
TIM10 inh – growth inhibitors of isogenic TIM10 control yeast, primary screen, counter-screen for tim10-1 yeast inhibitor project, luminescence, uHTS; hit rate 1.4% among 330,000; inhibition, % at 10 µM; S. cerevisiae TIM10 strain growth, BacTiter-Glo luminescence, 24 h;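 active = inhibition of 40% or more at the single tested concentration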;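 note: wild-type TIM10 isogenic control strain grown at permissive 25 °C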
ATG4B confirm – ATG4B protease inhibitors, retest, confirmation, biochemical, fluorescence, single concentration. shares compounds with ATG4B inhibitor. ATG4B protease fluorescent substrate cleavage assay. inhibition, % at 8.33 µM. hit rate 92% among 320. AID 504757, 2011; in the data active = inhibition above about 39%
PLA2 ctr – PLA2 enzyme inhibition, counter-screen for ATG4B inhibitor project, biochemical, single concentration, uHTS hits; shares compounds with ATG4B inhibitor; purified PLA2, NBD-C6-HPC fluorescence, 45 min; inhibition, % at 8.33 µM; hit rate 66% among 1,600; in the data active = inhibition above about 50%
Target sequence (P04054 whole entry, looked up): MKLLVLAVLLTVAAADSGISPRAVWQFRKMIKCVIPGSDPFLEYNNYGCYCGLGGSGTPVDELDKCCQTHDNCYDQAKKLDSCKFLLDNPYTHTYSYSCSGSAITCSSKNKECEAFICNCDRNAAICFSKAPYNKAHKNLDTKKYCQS
* hit, by the source's call; / = no result given. An excerpt weighted towards active compounds, which were near 4.7% of everything screened.

SMILES	PfHsp90 yeast 2	ATG4B inhibitor	tim10-1 inh	SKKanGAS inh	tim23-1 inh	TIM10 inh	PLA2 ctr	others
ClCCN(CCCl)c1ccc(C2=NCCc3ccccc32)cc1	/	40*	/	/	/	/	57*
Cc1cc(OCC(=O)NCC(O)c2ccccc2)c2c3c(c(=O)oc2c1)CCCC3 (centres undefined)	0	52*	-4	9	12	6	55*
COC(=O)C1=C(c2ccc(F)cc2OCc2ccccc2)C[C@@H]2CC[C@H]1N2C(=O)NCc1ccccc1Cl	-6	43*	16	/	15	-3	62*
O=c1c2ccccc2nc(SCC2CCCCO2)n1-c1ccccc1 (centres undefined)	-43	50*	28	8	48	24	38
CCCCOc1nc2ccccc2c(=O)n1-c1ccccc1	-60	41*	4	7	28	9	49
Cc1cccc(OCCn2cccc2/C=C2/C(=O)NC(=O)N(Cc3ccco3)C2=O)c1	/	0	-5	26	11	-11	/
CCCC1(CCC)C(=O)NC(=Nc2ccccc2)NC1=O	-2	-4	17	-1	18	-9	/
O=C1NC(=O)N(CCC2=CCCCC2)C(=O)/C1=C\c1cccs1	16	5	18	4	23	6	/
CCOc1ccc(-n2c(-c3cccs3)nc3ccccc3c2=O)cc1	-9	49*	-2	2	-4	9	52*
COC(=O)[C@@]1(C#N)[C@@H]2C=CC(C(C)=O)=CN2[C@@H](C(N)=O)[C@@H]1c1ccc(F)cc1	12	-7	5	4	-4	3	/
O=C1NC(=O)N(c2ccccc2)C(=O)/C1=C\c1ccc2c3c(cccc13)CC2	/	/	10	-4	8	-7	/
Cc1cccc(-n2c(-c3cccs3)nc3ccccc3c2=O)c1	5	49*	15	9	27	8	46	ATG4B confirm=58*
CN1C(=O)C(=Cc2ccccc2OCc2ccccc2Cl)C(=O)N(C)C1=O	9	50*	12	-1	34	36	52*
Cn1c(O)c(C(c2ccccn2)c2c(O)n(C)c(=S)n(C)c2=O)c(=O)n(C)c1=S	-18	5	9	0	9	-18	/
